Test results: PubChem BioAssay AID686978 (National Center for Advancing Translational Sciences (NCATS), 2013)
Out of some 420,000 compounds screened, about 64,000 (15%) were called active. Inconclusive results (about 27%) are left out. Calls come from the whole dose curve; as a rule, active = well fitted inhibition curve with a large enough effect; inconclusive = small, poorly fitted or top-dose-only effect; inactive = flat fitted curve, though single readings scatter. The list is a sample of the results. Where a call stands in place of a potency, no number is given.

Assay: qHTS for Inhibitors of human tyrosyl-DNA phosphodiesterase 1 (TDP1): qHTS in cells in absence of CPT; note: nearly all actives have a fitted effect of over 55% in size
Details: DT40 Tdp1-/- hTDP1 cells, no CPT, ATP luminescence, 48 h; activity change, negative = growth inhibition: at 46.2 µM (top of the series)
Outline: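 Stably hTDP1-transfected Tdp1-null chicken DT40 cells were treated with library compounds minus camptothecin and grown for at least 48 hr at 37 °C, after which cellular ATP was quantified by luminescence.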
Potency is the fitted concentration of half-maximal effect.

Compound	Potency
CC(C(=O)N1CCOCC1)N1c2cccc3cccc(c23)S1(=O)=O (configuration not stated)	inactive
C=CCNCCCCOc1ccccc1	inactive
CCOc1ccc(C(=O)NC(=S)Nc2ccc(NC(=O)C(C)C)cc2)cc1[N+](=O)[O-]	inactive
CN(c1ccccc1)S(=O)(=O)c1ccc(Cl)c(C(=O)OCC(=O)NCc2ccco2)c1	inactive
CCC(=O)Nc1ccc(C(=O)NNC(=O)c2ccc(Cl)cc2)cc1	inactive
COc1cc(C2C(C(=O)c3sc(C)nc3C)=C(O)C(=O)N2CCN(C)C)cc(OC)c1OC (configuration not stated)	inactive
CC1C=CCC2C(=O)N(c3cccc(C(=O)N4CCCCCC4)c3)C(=O)C12 (configuration not stated)	inactive
COc1ccccc1NC(=O)C(CC(=O)O)Cc1cc(C)cc(C)c1 (configuration not stated)	inactive
COc1ccc(NC(=O)COc2ccc(C(=O)OCC(=O)N(C)C3CCS(=O)(=O)C3)cc2OC)cc1 (configuration not stated)	inactive
CC(CC(=O)Nc1ccc(F)cc1F)S(=O)(=O)c1ccc2c(c1)NC(=O)CO2 (configuration not stated)	inactive
CCc1cc2c(NC3CCCC3)ncnc2s1	4.61 µM (active)
COc1cccc(C(=O)NC(=O)Nc2nc(C)cc(C(F)(F)F)n2)c1	inactive
Cc1cc(C(=O)N2CCC(C(=O)O)CC2)c(C(F)(F)F)o1	inactive
Nc1ncnc(Nc2cccc(Cl)c2Cl)n1	inactive
CN(C)c1ccc(C2N(C)C(=O)c3ccccc3N2C)cc1 (configuration not stated)	inactive
Cc1cccc(-n2ncc(C(=O)N3CCc4ccccc4C3)c2C2CCN(C(=O)OC(C)(C)C)CC2)c1	inactive
O=C(Oc1cccnc1)c1cc2ccccc2oc1=O	inactive
CCCCN(CCCC)CCNC(=O)CN1C(=O)COc2ccc(S(=O)(=O)N3CCOCC3)cc21	inactive
CC1=C(C(N)=O)C(c2sccc2C)n2nnnc2N1 (configuration not stated)	inactive
CCn1c(Cc2cccs2)nnc1SCC(=O)c1ccc(C)cc1	14.1 µM (active)
COc1ccc2[nH]c(=S)cc(C)c2c1	inactive
CCOC(=O)C1CCN(S(=O)(=O)c2ccc3c(c2)N(C)C(=O)CC(=O)N3C)CC1	inactive
CCn1c(SCC(=O)Nc2cc(C)ccc2C)nnc1-c1cnccn1	inactive

Compound	Potency
O=C(CC1NCCNC1=O)Nc1ccc(Oc2ccccc2)cc1 (configuration not stated)	inactive
O=S(=O)(/C=C/c1ccccc1)N1CCNCC1	inactive
Cc1cccc(N2CC(C(=O)Nc3ccccc3N3CCCC3)CC2=O)c1C (configuration not stated)	inactive
COc1ccc(CN2CCC(n3nccc3NC(=O)CCCc3ccccc3)CC2)cc1C	29.1 µM (active)
Brc1cnc(N2CCCC2)nc1N1CCCCC1	inactive
Cc1ccc2c(=O)c(C(=O)c3ccc(F)cc3)cn(CC(=O)NC3CCCCC3)c2n1	inactive
CCCCCCOC(=O)NCC(O)c1ccccc1 (configuration not stated)	inactive
COc1ccc(CNC2CCCCC2)cc1	inactive
COc1ccc(CCNC(=O)c2ccc(CSCc3ccc(C)cc3)o2)cc1OC	23.1 µM (active)
Cc1cc(C)cc(Oc2c(C(F)(F)F)oc3cc(OCC(=O)O)ccc3c2=O)c1	inactive
Cc1ccc(N=C2NC(=O)c3cccc([N+](=O)[O-])c32)cc1	inactive
COc1cc2c(=O)n(C)c3ccccc3c2cc1OC	11.6 µM (active)
O=C(Cn1cc(C(=O)C2CC2)c2ccccc21)Nc1ccccc1Cl	inactive
CC(C)(C)C(=O)CCN1C(=O)C2(OCCO2)c2ccccc21	inactive
CCNC(=O)N1CCCC(C(=O)c2ccc(-c3ccccc3)cc2)C1 (configuration not stated)	9.2 µM (active)
O=C(OCCN=C1NS(=O)(=O)c2ccccc21)c1cccc([N+](=O)[O-])c1	inactive
CN(C)C(CNC(=O)c1ccc(S(=O)(=O)NCc2ccco2)cc1)c1ccccc1 (configuration not stated)	inactive
O=C1CC[C@@H]2CC3(C[C@@H]4CCN1[C@H]24)Nc1cc([N+](=O)[O-])ccc1NC3=NC1CCCCC1 (some centres not stated)	inactive
COCCCNC(=O)COc1cc(C)c(Cl)c(C)c1	inactive
O=C(O)c1ccccc1C(=O)Nc1ccccc1[N+](=O)[O-]	inactive
CCc1noc(C)c1C(=O)N1CCN(S(=O)(=O)c2cccc(C(F)(F)F)c2)CC1	inactive
OC(c1ccccc1)(c1ccccc1)C1CCN(CCCOc2ccccc2)CC1	16.4 µM (active)
CC1CN(c2cc(=O)n(Cc3ccc(F)cc3)c(=O)[nH]2)CC(C)O1 (configuration not stated)	inactive

Compound	Potency
Cc1ccc(OCCOCCOc2ccc(Br)cc2/C=N\NC(=O)c2ccncc2)cc1	18.4 µM (active)
CC1(C)CC(O)C(CCC(O)c2ccccc2)C(C)(C)N1 (configuration not stated)	inactive
COc1cc(C)nc(N2CCCC(C(=O)NCC(C)C)C2)n1 (configuration not stated)	inactive
CC(=O)c1ccc(Oc2cc(C)nc(-n3nc(C)cc3C)n2)cc1	0.58 µM (active)
O=C(Cn1c(-c2ccccn2)nc2ccccc21)NCCN1CCOCC1	inactive
CCOC(=O)c1c(C)[nH]c(C)c1S(=O)(=O)NCC(=O)NCc1cccc(C)c1	inactive
C=CCOC(=O)C1=C(C)NC(SCC(=O)OCC)=C(C#N)C1c1ccc(C)cc1 (configuration not stated)	inactive
CCc1cccc(OC2OC(CO)C(O)C(O)C2NC(C)=O)c1 (configuration not stated)	inactive
O=C(N/N=C/c1cccnc1)c1ccc(NC(=O)c2ccc(F)cc2)cc1	inactive
Fc1ccc(CNc2nc3ccccc3n3nnnc23)cc1	inactive
CCOc1ccc(CN(C)C(=O)c2ccc(=O)[nH]c2)cc1	inactive
COCCOC(=O)C1=C(C)NC(=O)CC1c1cc2c(cc1Br)OCO2 (configuration not stated)	inactive
Cc1ccc(C)c(N2CCN(S(=O)(=O)c3ccc4c(c3)oc(=O)n4C)CC2)c1	inactive
O=C(CN1C(=O)c2ccccc2C1=O)NCc1ccc(C(=O)O)cc1	inactive
O=C(N/N=C/c1ccc(O)c(O)c1)C1c2ccccc2Oc2ccccc21	25.9 µM (active)
Cc1cc(C)c(C#N)c(SCc2ccc3c(c2)OCO3)n1	inactive
Cc1cc(O)c(Sc2ccccc2)c(=O)o1	inactive
CCN(CC)c1ccc(NC(=O)Cn2nc3c(cc2=O)CCCC3)c(C)c1	inactive
COc1cccc(NC(=O)CCNS(=O)(=O)c2ccc3c(c2)oc(=O)n3C)c1	inactive
CC(=O)Oc1ccccc1C1=NN(C(C)=O)C(c2ccccc2)C1 (configuration not stated)	inactive
CC(C)=CCN1CCC2(CCc3ccccc32)CC1	20.6 µM (active)
